# Measured values taken from PubChem BioAssay (EPA / NIEHS).
# The source holds several records for some structures; these can differ, active in one and inactive in another. The source made the active and inactive calls. The calls were made as follows: active = hit-call score of the fitted dose curve at least 0.9, where 1 is the maximum; inactive = score below 0.9.
# Read-out: Plasminogen activator inhibitor-1 (PAI1), SERPINE1 (gene 5054)
# Test: BSK_BE3C_PAI1: BioMAP Diversity Plus: BE3C Assay for Plasminogen activator inhibitor-1 (PAI1) Biomarker Activity (AID 2283037)
# Details: primary human bronchial epithelial cells; actives raise or lower the signal
# Procedure: BSK_BE3C is a cell-based, multiplexed-readout assay that uses bronchial epithelial cell, a human lung primary cell, with measurements taken at 24 hours after chemical dosing in a 96-well plate.BSK_BE3C_PAI1 is an assay component measured in the BSK_BE3C assay. It measures PAI-1 antibody related to regulation of gene expression using ELISA technology.Data from the assay component BSK_BE3C_PAI1 was analyzed into 1 assay endpoint. This assay endpoint, BSK_BE3C_PAI1, was analyzed with bidirectional fitting relative to DMSO as the negative control and baseline of activity. Using a type of binding reporter, gain or loss-of-signal activity can be used to understand changes in the signaling as they relate to the gene SERPINE1. Furthermore, this assay endpoint can be referred to as a primary readout, because this assay has produced multiple assay endpoints where this one serves a signaling function. To generalize the intended target to other relatable targets, this assay endpoint is annotated to the cytokine intended target family, where the subfamily is plasmogen activator inhibitor.
# The levels of cell surface (or secreted, indicated by the prefix "s") biomarker endpoints were measured by ELISA. Overt cytotoxicity to cells in confluent adherent cultures (all systems other than the BT system) was assessed by measuring total protein levels using sulforhodamine B (SRB) staining in parallel cultures at the time of biomarker measurements, indicated as SRB endpoints. For proliferation assays for adherent cell types, individual cell types are cultured at sub-confluence and relative cell numbers quantified by SRB staining at time points optimized for each system (48 h: 3C and CASM3C systems; 72 h: BT and HDF3CGF systems; 96 h: SAg system). SRB was performed by staining cells with 0.1% SRB after fixation with 10% TCA and reading wells at 560 nm.Viability and proliferation of PBMC (T cells) was quantified by Alamar Blue reduction for the SAg and BT systems. For PBMC viability (referred to as PBMC Cytotoxicity within the assay endpoint names), cells were plated (75,000/well in a 96-well plate) and then chemical samples added for 1 h before addition of activators, SEB and TSST-1 (20 ng/mL final concentration each). Cells were incubated for 90 h. Then, Alamar Blue (20 uL/well) (Invitrogen, Cat DAL1100) was added for 6 h, and the plates were read with a fluorescence microplate reader at 546/580 nm (excitation/emission). For PBMC proliferation, cells were plated and activated as above but incubated for only 16 h prior to addition of Alamar Blue. Plates were read after 6 h.
SMILES,outcome,AC50
O=C(NO)C1(NS(=O)(=O)c2ccc(Oc3ccc(F)cc3)cc2)CCOCC1,inactive,–
CCCCCCOC(=O)CC(CC(=O)OCCCCCC)(OC(=O)CCC)C(=O)OCCCCCC,inactive,–
c1ccc2c(c1)-c1cccc3c1c-2cc1ccccc13,inactive,–
C[C@@H](Oc1ccc(CNC(=O)c2cccnc2Oc2ccc3c(c2)OCO3)c(F)c1)C(=O)O,inactive,–
COCc1nnc(-c2ccc[n+]([O-])c2)n1-c1c(Cl)c(Cl)cc2[nH]c(=O)c(=O)[nH]c12,inactive,–
c1ccc2cc3ccccc3cc2c1,inactive,–
CCCC(CCC)C(=O)O,inactive,–
Cc1ncc([C@@H](CCCCCCc2ccc3c(n2)NCCC3)CC(=O)O)cn1,inactive,–
CC(C)CC(C)O (stereo not given),inactive,–
O=C(Cl)C(F)(F)C(F)(F)C(F)(F)C(=O)Cl,inactive,12.2 µM (active)
C=CN1CCCC1=O,inactive,–
CCCCCCCCCC,inactive,–
NNC(=O)c1ccncc1,inactive,–
CCCc1ccccc1,inactive,–
OC(O)(C(F)C(O)(O)C(F)(F)F)C(F)(F)F,inactive,–
C=CCc1cc(S(=O)(=O)c2ccc(O)c(CC=C)c2)ccc1O,–,10.8 µM (active)
CCCCCCCC1CCC(=O)O1 (stereo not given),inactive,–
OC[C@H]1O[C@@](CO)(O[C@H]2O[C@H](CO)[C@@H](O)[C@H](O)[C@H]2O)[C@@H](O)[C@@H]1O,inactive,–
CCCCOC(=O)c1ccccc1,inactive,–
CCc1cccc(CC)c1N,inactive,–

SMILES,outcome,AC50
CCOC(N)=O,inactive,–
COc1cc(C(C)C)c2c(c1)S(=O)(=O)N(COc1cc(=O)n3cccc(OCCN4CCCCC4)c3n1)C2=O,–,8.4 µM (active)
OC(CCl)CCl,inactive,–
O=c1[nH]cnc2c1ncn2[C@H]1CC[C@@H](CO)O1,inactive,–
CC(C)C(=O)Nc1ccc([N+](=O)[O-])c(C(F)(F)F)c1,inactive,–
FC(F)C(F)(F)COCC1CO1 (stereo not given),inactive,–
O=C(O)c1cccc(C(=O)O)c1,inactive,–
Cn1c(=O)c2[nH]cnc2n(C)c1=O,inactive,–
NC(=O)NN=Cc1ccc([N+](=O)[O-])o1,inactive,–
C[C@]12C=CC(=O)C=C1CC[C@H]1[C@@H]3C[C@@H](O)[C@](O)(C(=O)CO)[C@@]3(C)C[C@H](O)[C@@]12F,inactive,–
O=C(O)c1ccc2c(c1)nc(C(=O)NC1CCN(C3CC3)CC1)n2Cc1cc(-c2ccc(Cl)s2)on1,inactive,–
CC(=O)c1ccccc1,inactive,–
Cc1nccn1-c1ccc(Sc2cccc(C3(C(N)=O)CCOCC3)c2)cc1,inactive,–
O=S(=O)(O)CCC(F)(F)C(F)(F)C(F)(F)C(F)(F)C(F)(F)C(F)(F)F,inactive,–
FC(F)(F)C(F)(F)C(F)(F)C(F)(F)C(F)(F)C(F)(F)I,inactive,–
OCCC(F)(F)C(F)(F)C(F)(F)C(F)(F)F,inactive,–
c1ccc2ncccc2c1,inactive,–
CC(C)c1nnc2ccc(-c3ocnc3-c3cc(F)ccc3F)cn12,inactive,–
Nc1ccn([C@@H]2O[C@H](CO)[C@@H](O)[C@@H]2O)c(=O)n1,inactive,–
